# CBX7 inh: CBX7 chromodomain binding inhibitors, primary screen, biochemical, AlphaScreen. Chromobox protein homolog 7 (Homo sapiens), O95931. AlphaScreen His6-CBX7 / biotin-H3K27me3 peptide binding; hits give low values. normalised signal (fraction of DMSO) (test concentration not listed). 1.1% of 66,000 active. AID 1224903, 2016; in the data active means normalised signal below about 0.5
# Target sequence (O95931 whole entry, looked up): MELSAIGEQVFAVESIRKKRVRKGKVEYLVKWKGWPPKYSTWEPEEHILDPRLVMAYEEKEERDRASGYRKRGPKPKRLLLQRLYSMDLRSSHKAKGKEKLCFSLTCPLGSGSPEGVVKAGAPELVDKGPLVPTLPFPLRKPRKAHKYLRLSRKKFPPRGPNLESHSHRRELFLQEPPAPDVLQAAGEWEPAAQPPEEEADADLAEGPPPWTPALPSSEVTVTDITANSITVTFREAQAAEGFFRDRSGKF
# A number is an active result; - = inactive. Shown is part of a subset that was picked to be rich in hits.
SMILES,CBX7 inh
CCC(=C(c1ccc(OC)cc1)c1ccc(OC)cc1)c1cn(CC(O)CN2CCCC2)c2ccccc12 (stereo unspecified),0.26
O=C1c2ccc([N+](=O)[O-])cc2C(=O)N1c1ccc2nc(-c3ccccc3)[nH]c2c1,-
CC(C)(C)c1ccc2c(c1)N(CC(=O)NCCc1ccccc1)C(=O)CO2,0.41
COC(=O)c1c[nH]n2c(NC3CCCCCC3)c(-c3cccc(C)c3)nc12,0.44
Cc1ccc(Cn2cc(C(=O)c3ccccc3)c(=O)c3cc(C)ccc32)cc1,0.44
Fc1ccccc1-c1nc(-c2ccccc2)c(-c2ccc(Sc3ccccc3)cc2)[nH]1,-
Cc1cccc(C)c1Nc1c(-c2ccccn2)nc2c(C)cccn12,-
CCc1cc(-c2n[nH]c(C)c2Oc2ccccc2)c(O)cc1O,0.41
O=C(COc1nc(Cc2ccccc2)nc2sc3c(c12)CCCC3)Nc1ccc(F)c(Cl)c1,-
Cc1ccccc1Cc1c(C)nc2c(C(=O)NCCc3ccccc3)cnn2c1C,-
COc1cc(-c2nc(-c3ccccc3)c(-c3ccccc3)[nH]2)ccc1O,-
COc1ccccc1CNC(=O)c1nn(-c2ccccc2OC)c(=O)c2ccccc12,-
CCOC(=O)c1cnc2ccc(C)cc2c1Nc1ccc(N2CCCCC2)cc1,0.278
COc1ccc(OC)c(-c2nc(Nc3ccccc3Cl)sc2CC(=O)O)c1,-
CCOC(=O)c1ccccc1NC(=O)c1nn(-c2ccc(OCC)cc2)c(=O)c2ccccc12,-
CCOC(=O)c1cnc2c(C)cc(C)cc2c1Nc1ccc(Cl)cc1,-
Cc1cccn2c(Nc3ccc4c(c3)OCCO4)c(-c3cccc(Cl)c3)nc12,-
COc1ccc(Br)cc1CNC(=O)C1CCN(S(C)(=O)=O)CC1,-
Cc1[nH]c2ccc(-c3nnc(SCCO)n3-c3ccc(Br)cc3)cc2c1C,0.45
CC(C)(C)c1ccc2c(c1)N(CC(=O)NCc1cccs1)C(=O)CO2,0.189
c1ccc(C(c2ccccc2)N2CCN(CCCc3c[nH]c4ccccc34)CC2)cc1,-
NC(=O)COc1ccc(Nc2nnc(-c3ccc(Cl)cc3)c3ccccc23)cc1,-
N#Cc1nc(COc2ccc(F)cc2)oc1N1CCC(C(N)=O)CC1,-
CCCN(CCC)CCCNC(=O)Cc1c(C(=O)O)[nH]c2ccc(Cl)cc12,-
O=C(O)c1ccccc1OCC(O)Cn1cnc2ccccc21 (stereo unspecified),-
SMILES,CBX7 inh
CCOC(=O)c1cnc2c(OC)cccc2c1Nc1ccc(C(C)C)cc1,-
Cn1cc(CC(=O)NCCCN2CCCC2)c2ccccc21,-
COc1ccc(CCNC(=O)c2cc3ccccn3n2)c(OC)c1,-
CCCCN(C)S(=O)(=O)c1ccc(C(=O)Nc2ccccc2-c2nc3ccccc3o2)cc1,-
Cc1noc(C)c1S(=O)(=O)N1CCCC(C(=O)N2CCN(c3ccccn3)CC2)C1 (stereo unspecified),-
CC(C)NC(=O)c1ccc2c(c1)N(Cc1ccc(Cl)cc1)CCS2,-
COc1ccc(C(=O)Nc2nc(-c3ccccc3)c(C(=O)c3ccccc3)s2)c(OC)c1,-
CCOC(=O)c1cnc2ccc(OCC)cc2c1Nc1ccc(F)c(Cl)c1,0.397
CCOC(=O)c1cnc2c(OC)cccc2c1NCc1ccccc1OC,-
O=C(CSc1nccn1-c1ccc(Cl)cc1)Nc1cccc(C(F)(F)F)c1,0.451
Cc1noc(C)c1S(=O)(=O)N1CCCC(C(=O)Nc2ccc(C(F)(F)F)cc2)C1 (stereo unspecified),-
COc1cc2c(C(=O)N3CCC(Cc4ccccc4)CC3)cn(CC(C)C)c(=O)c2cc1OC,-
CCCCN(CCCC)S(=O)(=O)c1ccc(C(=O)Nc2nc(-c3ccccn3)cs2)cc1,-
CCN(C(=O)Cn1c(SCc2cccc(C)c2)nc2ccncc21)c1cccc(C)c1,-
Cc1oc(-c2ccc(Cl)cc2)nc1Cn1c(SCc2ccc(F)cc2)nc2ccncc21,-
Cc1cccn2c(Nc3ccc(C(C)C)cc3)c(-c3ccccn3)nc12,0.262
COc1ccc(CN2CCN(Cc3cccc(Cl)c3)CC2)c(OC)c1,-
COc1ccc(C2CC(=O)C3=C(C2)Nc2ccccc2NC3c2ccncc2)cc1OC (stereo unspecified),-
Cc1ccc(N2CC(C(=O)NC(C)c3ccccc3)CC2=O)cc1 (stereo unspecified),-
COc1ccc(-c2nc(-c3ccccc3)c(-c3ccc(Sc4ccccc4)cc3)[nH]2)cc1,-
CC1CN(S(=O)(=O)c2ccc(C(=O)Nc3nnc(-c4ccc(F)cc4)o3)cc2)CC(C)O1 (stereo unspecified),0.012
O=C(Nc1ccc(S(=O)(=O)Nc2nccs2)cc1)c1ccccc1Br,-
COc1ccc(-c2nc(-c3ccccc3)c(-c3ccc(Cl)cc3)[nH]2)cc1,-
COc1ccc(S(=O)(=O)N2CCCCC2c2cccnc2)cc1 (stereo unspecified),-
Cc1ccc(-c2nnc(NCc3ccccc3)c3ccccc23)cc1S(=O)(=O)N1CCN(C)CC1,-
SMILES,CBX7 inh
N#Cc1nc(COc2ccccc2Cl)oc1N1CCCCCC1,-
Cc1cc(Cl)ccc1NC(=O)c1c(-c2ccccc2Cl)noc1C,-
O=C(CSc1nccn1-c1ccc(F)cc1)Nc1cccc(Cl)c1,-
CCn1cnc2cc(NCc3ccc(Cl)cc3Cl)ccc21,-
CCOC(=O)c1cnc2c(C)cc(C)cc2c1Nc1ccc(N2CCCCC2)cc1,0.284
Cc1cccc(-c2noc(CN(C(=O)c3ccc(F)cc3)C(C)C)n2)c1,-
COCCCNC(=O)CCc1nc(-c2ccc(OC)cc2)no1,-
CCOC(=O)c1cnc2c(C)cc(C)cc2c1Nc1ccc(F)cc1,-
COc1ccc(-c2noc(COc3ccc(C)cc3)n2)cc1,-
CCOC(=O)c1cnc2ccc(C)cc2c1Nc1ccc(OCC)cc1,-
c1ccc(-c2nnc(Nc3ccccn3)c3ccccc23)cc1,-
CC(C)n1cnc2cc(NCc3cccc4ccccc34)ccc21,0.25
O=C(NCc1c(F)cc(F)cc1F)c1ccc2c(c1)N(Cc1ccc(Cl)cc1)C(=O)CS2,-
O=C(c1ccc2c(c1)N(Cc1ccccc1)CCS2)N1CCN(c2ccccn2)CC1,-
Cc1ccc(-c2nc(Nc3c(F)cccc3F)c3ccccc3n2)cc1,-
Cc1ccc(-c2nc3ccccn3c2Nc2ccc3c(c2)OCCO3)cc1,-
CCCn1cnc2cc(NCc3ccc(OC)c(OC)c3)ccc21,-
Cc1ccc(NC(=O)C(Cc2ccccc2)N2C(=O)c3ccccc3C2=O)c(C)c1 (stereo unspecified),-
CCSc1nnc(-c2ccc3[nH]c(C)c(C)c3c2)n1-c1ccccc1,-
COc1ccccc1C(CCNCc1ccc2c(c1)OCO2)c1ccc2c(c1)OCO2 (stereo unspecified),-
Cc1cccc(NC(=O)c2cccc(COc3ccc4ccccc4c3)c2)n1,-
COc1ccccc1Nc1nc(-c2ccccc2)c(Oc2ccc(Cl)cc2)s1,-
Cc1nc2cc(C(=O)N3CCOCC3)ccc2n1-c1ccc(F)cc1F,-
CN(C(=O)Cn1nc(Cc2ccncc2)c2ccccc2c1=O)c1cccc(Cl)c1,-
Cc1ccccc1Nc1c(-c2cccc(Br)c2)nc2c(C)cccn12,-
SMILES,CBX7 inh
CCc1ccc(NC(=O)CSc2nccn2-c2cccc(Cl)c2)cc1,0.431
CCOc1ccc2nc(N3CCCC(C(=O)NCCCN4CCOCC4)C3)sc2c1 (stereo unspecified),-
CCc1ccc(NC(=O)c2sc3ncn(CC(=O)N4CCCCC4C)c(=O)c3c2C)cc1 (stereo unspecified),-
CCn1c(COc2cccc3cccnc23)nnc1SCC(=O)OC,-
COc1ccc(N2Cc3cccc(C(=O)Nc4ccc(OC)c(Cl)c4)c3C2=O)cc1,-
Cc1ccc2c(c1)-c1c(cnn1CC(=O)Nc1ccc(F)cc1Cl)CO2,-
CCc1cc2c(C)cc(=O)oc2c(CN2CCCCCC2)c1O,-

# Screens as filed in PubChem.
